Measured values from PubChem BioAssay (NCATS).
Several values for one entry are separate records, joined by “and”; a condition that tells them apart may be missing. Identical values can stand only once. Results filed as inconclusive are left out. Some structures have more than one record in an assay (separate samples or runs), and their calls can disagree. Activity calls are given as the source filed them. Calls follow the shape of the dose curve; as a rule, active = well fitted inhibition curve with a large enough effect; inconclusive = small, poorly fitted or top-dose-only effect; inactive = flat fitted curve, though single readings scatter.

Assays:
[1] = system: HB3; assay: qHTS profiling for inhibitors of Plasmodium falciparum proliferation (AID 504749); settings: P. falciparum in erythrocytes, SYBR Green DNA, 72 h; series mostly up to 28.7 µM
How it was run: (§1)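 Three-day growth assay of blood-stage parasites in erythrocytes (0.3% parasitemia, 2.5% hematocrit) at 37 C, 5% CO2, quantified by SYBR Green DNA staining after overnight detergent lysis.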

[2] = system: JCK; assay: as above; settings: P. falciparum in erythrocytes, SYBR Green DNA, 72 h; series mostly up to 28.7 µM
How it was run: as §1

[3] = system: N140; assay: as above; settings: P. falciparum in erythrocytes, SYBR Green DNA, 72 h; series mostly up to 28.7 µM
How it was run: as §1

[4] = system: PAD; assay: as above; settings: P. falciparum in erythrocytes, SYBR Green DNA, 72 h; series mostly up to 28.7 µM
How it was run: as §1

[5] = system: PC49; assay: as above; settings: P. falciparum in erythrocytes, SYBR Green DNA, 72 h; series mostly up to 28.7 µM
How it was run: as §1

[6] = system: SC27B; assay: as above; settings: P. falciparum in erythrocytes, SYBR Green DNA, 72 h; series mostly up to 28.7 µM
How it was run: as §1

[7] = system: TAB109; assay: as above; settings: P. falciparum in erythrocytes, SYBR Green DNA, 72 h; series mostly up to 28.7 µM
How it was run: as §1

[8] = system: TAB113; assay: as above; settings: P. falciparum in erythrocytes, SYBR Green DNA, 72 h; series mostly up to 28.7 µM
How it was run: as §1

[9] = system: W2; assay: as above; settings: P. falciparum in erythrocytes, SYBR Green DNA, 72 h; series mostly up to 28.7 µM
How it was run: as §1

[10] = system: HEK293; assay: Cytotoxic Profiling of Annotated Libraries Using Quantitative High-Throughput Screening (AID 1296008); settings: Five cell lines viability, CellTiter-Glo ATP luminescence, 48-72 h; max response: stronger effect = lower value; as to max response: % is scaled to controls: 0 for no effect and ±100 for the full control effect
How it was run: (§2)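 Cytotoxicity was measured as CellTiter-Glo ATP luminescence, read after 10 min at room temperature. Compound treatment of the cells lasted 48 or 72 hr at 37 degrees Celsius in a qHTS format.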

[11] = system: HaCat; assay: as above; settings: Five cell lines viability, CellTiter-Glo ATP luminescence, 48-72 h; max response: stronger effect = lower value
How it was run: as §2

[12] = system: KB-3-1; assay: as above; settings: Five cell lines viability, CellTiter-Glo ATP luminescence, 48-72 h; max response: stronger effect = lower value
How it was run: as §2

[13] = system: ICS; assay: qHTS profiling for inhibitors of Plasmodium falciparum proliferation (AID 504749); settings: P. falciparum in erythrocytes, SYBR Green DNA, 72 h; series mostly up to 28.7 µM
How it was run: as §1

[14] = system: P93_24; assay: as above; settings: P. falciparum in erythrocytes, SYBR Green DNA, 72 h; series mostly up to 28.7 µM
How it was run: as §1

[15] = system: P94_40; assay: as above; settings: P. falciparum in erythrocytes, SYBR Green DNA, 72 h; series mostly up to 28.7 µM
How it was run: as §1

[16] = system: PC15; assay: as above; settings: P. falciparum in erythrocytes, SYBR Green DNA, 72 h; series mostly up to 28.7 µM
How it was run: as §1

[17] = system: PC26; assay: as above; settings: P. falciparum in erythrocytes, SYBR Green DNA, 72 h; series mostly up to 28.7 µM
How it was run: as §1

[18] = system: TAB165; assay: as above; settings: P. falciparum in erythrocytes, SYBR Green DNA, 72 h; series mostly up to 28.7 µM
How it was run: as §1

[19] = system: CRL-7250; assay: Cytotoxic Profiling of Annotated Libraries Using Quantitative High-Throughput Screening (AID 1296008); settings: Five cell lines viability, CellTiter-Glo ATP luminescence, 48-72 h; max response: stronger effect = lower value; as to max response: % is scaled to controls: 0 for no effect and ±100 for the full control effect
How it was run: as §2

[20] = system: NIH3T3; assay: as above; settings: Five cell lines viability, CellTiter-Glo ATP luminescence, 48-72 h; max response: stronger effect = lower value
How it was run: as §2
Also: nearly all actives have a fitted effect of over 60% in size.
Potency is read from the fitted curve at half-maximal effect.

CNCCCC12CCC(c3ccccc31)c1ccccc12
active: Potency [9] 6.01 µM | Potency [10] 11.9 µM and 16.6 µM
inactive: Potency [1] | Potency [2] | Potency [3] | Potency [4] | Potency [5] | Potency [6] | Potency [7] | Potency [8] | max response [11] -20.8% and 4.86% | max response [12] 3.46%

CCCCc1oc2ccccc2c1C(=O)c1cc(I)c(OCCN(CC)CC)c(I)c1
inactive: max response [19] -7.04% and -18.2% | outcome [11] | max response [20] -21.3% and -20.5%
active: Potency [1] 11.2 µM | Potency [13] 3.55 µM | Potency [3] 5.01 µM | Potency [14] 3.55 µM | Potency [15] 3.55 µM | Potency [4] 6.31 µM | Potency [16] 11.2 µM | Potency [17] 9.53 µM | Potency [6] 10 µM | Potency [7] 7.08 µM | Potency [8] 12.6 µM | Potency [18] 3.16 µM | Potency [9] 4.26 µM | Potency [10] 23.5 µM

COc1cc2nc(N3CCN(C(=O)c4ccco4)CC3)nc(N)c2cc1OC
inactive: max response [11] -3.1% | max response [20] -23.2%

CC12CC3CC(C)(C1)CC(N)(C3)C2
inactive: Potency [1] | Potency [13] | Potency [2] | Potency [3] | Potency [15] | Potency [4] | Potency [16] | Potency [17] | Potency [6] | Potency [7] | Potency [8] | Potency [18] | outcome [19] | max response [10] -1.65% and -16.7% | max response [11] 0.352% and -2.07% | max response [20] 1.33% and -0.312%
active: Potency [14] 10 µM

CN(C)CCCN1c2ccccc2CCc2ccc(Cl)cc21
active: Potency [13] 10 µM | Potency [9] 1.9 µM | Potency [10] 13.2 µM and 8.41 µM
inactive: Potency [1] | Potency [2] | Potency [6] | max response [19] -24.3% | outcome [11] | max response [20] -22.1%

COc1ccccc1OCCNCC(O)COc1cccc2[nH]c3ccccc3c12 (centres undefined)
inactive: Potency [1] | max response [19] 3.53% and -0.382% | max response [11] -11.1% | outcome [11] | max response [20] -1.47% and -25.5%
active: Potency [13] 7.08 µM | Potency [3] 12.6 µM | Potency [15] 10 µM | Potency [6] 12.6 µM | Potency [7] 10 µM | Potency [8] 10 µM | Potency [9] 4.78 µM

COc1nc(C)nc(Cl)c1NC1=NCCN1
inactive: Potency [1] | Potency [13] | Potency [2] | Potency [3] | Potency [15] | Potency [4] | Potency [16] | Potency [17] | Potency [5] | Potency [6] | Potency [7] | Potency [8] | Potency [18] | Potency [9] | max response [19] -8.35% | max response [10] -5.08% and -4.05% | outcome [11] | max response [20] -2.5% and 2.31%

Nc1c2c(nc3ccccc13)CCCC2
inactive: Potency [2] | Potency [5] | Potency [6] | Potency [8] | outcome [19] | outcome [11] | outcome [12] | outcome [20]
active: Potency [16] 12.6 µM | Potency [7] 8.91 µM | Potency [11] 26.4 µM

O=C(Nc1ccc([N+](=O)[O-])cc1Cl)c1cc(Cl)ccc1O
inactive: Potency [2] | Potency [17] | Potency [5]
active: Potency [13] 0.631 µM | Potency [3] 0.631 µM | Potency [4] 0.631 µM | Potency [6] 0.631 µM | Potency [8] 0.708 µM | Potency [18] 0.355 µM | Potency [9] 0.953 µM

C[C@@H]1CC(=O)NN=C1c1ccc(NN=C(C#N)C#N)cc1
inactive: outcome [19] | max response [11] -5.36% and -8.18% | max response [12] -4.37%
active: Potency [11] 18.7 µM

COc1cc2c(c(OC)c1OC)-c1ccc(OC)c(=O)cc1[C@@H](NC(C)=O)CC2
inactive: Potency [1] | Potency [13] | Potency [2] | Potency [3] | Potency [14] | Potency [15] | Potency [4] | Potency [16] | Potency [17] | Potency [5] | Potency [6] | Potency [7] | Potency [8] | Potency [18] | max response [10] -105% | max response [11] -4.55% and -18.6% | max response [20] -60%
active: Potency [10] 0.0188 µM | Potency [12] 23.1 nM and 1 nM

CC1(CN2CCC(n3c(=O)[nH]c4ccccc43)CC2)OCc2ccccc2-n2cccc21 (centres undefined)
active: Potency [13] 3.98 µM | Potency [3] 12.6 µM | Potency [14] 11.2 µM | Potency [15] 10 µM | Potency [4] 8.91 µM | Potency [16] 7.94 µM | Potency [17] 12 µM | Potency [6] 10 µM | Potency [18] 8.91 µM | Potency [9] 7.57 µM
inactive: Potency [2] | Potency [5] | max response [19] -0.873% and 0.74% | max response [11] -8% | outcome [11] | max response [12] -2.15% and -10% | max response [20] -0.569% and -13.1%

O=C(c1ccc(OCCN2CCCCC2)cc1)c1c(-c2ccc(O)cc2)sc2cc(O)ccc12
active: Potency [1] 7.08 µM | Potency [13] 2 µM | Potency [3] 11.2 µM | Potency [14] 8.91 µM | Potency [15] 7.94 µM | Potency [6] 8.91 µM | Potency [7] 7.94 µM | Potency [8] 5.01 µM | Potency [18] 2.82 µM | Potency [9] 3.01 µM | Potency [11] 16.8 µM | Potency [20] 18.8 µM
inactive: outcome [19] | outcome [11] | max response [12] -14.1% and -7.5% | max response [20] -12.5%
